According to PubChem BioAssay (EPA / NIEHS):
Several values for one entry are separate records, joined by “and”; a condition that tells them apart may be missing. Equal entries are not always repeated. Activity calls are given as the source filed them. Rule for the calls: active = hit-call score of the fitted dose curve at least 0.9, where 1 is the maximum; inactive = score below 0.9.

The compounds below were run on Matrix Metallopeptidase 1 (MMP1), MMP1 (gene 4312) (assay: BSK_BF4T_MMP1: BioMAP Diversity Plus: BF4T Assay for Matrix Metallopeptidase 1 (MMP1) Biomarker Activity (AID 2284270)). Details: primary human bronchial epithelial cells with fibroblasts.
Method in brief: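 Co-culture of human bronchial epithelial cells and dermal fibroblasts; MMP-1 levels measured by ELISA 24 hours after chemical dosing, relative to DMSO. Cytotoxicity checked in parallel cultures by SRB total-protein staining.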
With FC(F)(F)C(F)(F)C(F)(F)C(F)(F)C(F)(F)C(F)(F)C(F)(F)Br the outcome was “inactive”.
In the case of Cc1ccc(S(=O)(=O)OCC(F)(F)C(F)(F)C(F)(F)C(F)(F)C(F)(F)C(F)F)cc1, the outcome is reported as “inactive”.
CCO[Si](CCC(F)(F)C(F)(F)C(F)(F)C(F)(F)C(F)(F)C(F)(F)F)(OCC)OCC was tested, and the outcome was “inactive”.
For FC(F)(F)C(F)(F)CNCC(F)(F)C(F)(F)F, the outcome was “inactive”.
With O=C(O)C(F)(F)C(F)(F)C(F)(F)C(F)(F)C(F)(F)C(F)(F)C(F)(F)C(F)(F)Cl the AC50 was 48.7 µM (active) and 55 µM (active).
With FC(F)(F)C(F)(F)C(F)(F)C(F)(F)C(F)(F)CCI the outcome was “inactive”.
FC(F)(F)C(F)(F)C(F)(F)CI was tested, and the outcome was “inactive”.
For FC(F)(I)C(F)(F)C(F)(F)C(F)(F)I, the AC50 was 51.2 µM (active) and 48.6 µM (active) and 50.2 µM (active).
With FC1CC(F)(F)C(F)(F)C1(F)F (centres undefined) the outcome was “inactive”.
